Test results taken from PubChem BioAssay.

target: Tumor necrosis factor receptor superfamily member 10B (Homo sapiens) (UniProt O14763); assay: viability loss of caspase-8 NB7 cells with TRAIL – with/without TRAIL, luminescence panel, confirmation (AID 651596); conditions: NB7 neuroblastoma + caspase-8, TRAIL sensitization, NB7 Caspase-8, with TRAIL, mean of runs, at 10 µM, stronger effect = higher value
Sequence (O14763 whole entry, looked up): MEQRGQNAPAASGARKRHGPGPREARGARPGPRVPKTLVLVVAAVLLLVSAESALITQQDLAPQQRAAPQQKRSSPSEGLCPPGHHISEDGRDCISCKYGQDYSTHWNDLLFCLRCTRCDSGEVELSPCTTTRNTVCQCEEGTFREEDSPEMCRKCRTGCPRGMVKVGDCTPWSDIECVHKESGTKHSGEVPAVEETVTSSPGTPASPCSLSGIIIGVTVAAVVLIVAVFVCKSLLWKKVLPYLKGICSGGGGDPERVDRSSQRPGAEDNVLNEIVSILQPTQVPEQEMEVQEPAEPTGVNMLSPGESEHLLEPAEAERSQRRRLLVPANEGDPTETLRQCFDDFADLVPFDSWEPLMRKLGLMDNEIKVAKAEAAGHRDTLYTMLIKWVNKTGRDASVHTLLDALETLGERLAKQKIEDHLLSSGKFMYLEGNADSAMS

SMILES | activity [%]
Cc1cc(Cl)n2c(nc3cc(F)c(F)cc32)c1C#N | 91.7
C#CCN(C[C@@H]1[C@@H](OC(=O)NCCCCCC)[C@@H](OC(=O)NCCCCCC)Cn2c(=O)ccc(=O)n21)S(=O)(=O)c1ccc(C)cc1 | 96.2
COc1ccc(N2Cc3ccc(OC)c(OC)c3C2=O)cc1 | 40.6
Cc1nc2cc(Nc3nnc(-c4ccccc4)c4ccccc34)ccc2n1C | 87.9
CCc1ccc(/C=N/NC(=O)c2ccccn2)cc1 | 83.9
O=C(Nc1ccc(N2CCCCC2)cc1)c1ccccc1 | 69.6
CN1CCc2c(sc(NC(=O)c3ccc([N+](=O)[O-])o3)c2C(N)=O)C1 | 9.5
NC(c1csc(NC(=O)Nc2cccc(C(F)(F)F)c2)n1)C1CCCCC1 (stereo not given) | 56.4
Clc1ccc(CN2CCc3c([nH]c4ccccc34)C2)cc1Cl | -9.62
Cc1ccc(-c2cc(C(=O)N3CCCC3)no2)cc1 | 73.3
O=C(COc1ccc(/C=N/NC(=O)c2cc3ccccc3o2)cc1Br)Nc1ccccc1 | 93
CC(C)c1ccc(NC(=O)Nc2nc(C(N)CCc3ccccc3)cs2)cc1 (stereo not given) | 86.8
O=C(Nc1ccc(-c2cn3ccsc3n2)cc1)C1CC1 | 75.1
O=C(Nc1ccc2c(c1)OCCO2)c1ccc(Cl)cc1Cl | 72.8
Cc1cccc(/C(N)=N/OC(=O)c2cccc3ccccc23)c1 | 89.5
CC1(C)CC(=O)c2sc(NC(=O)c3cccs3)nc2C1 | 91.9
Cc1ccc(C)c(NC(=S)NC(NC(=O)Cc2cccc3ccccc23)C(Cl)(Cl)Cl)c1 (stereo not given) | 82.6
O=C(CC1CCCC1)Nc1nc2ccccc2[nH]1 | 49.7
COC(=O)Cn1c(=O)c(C(=O)CCl)c(N)n(Cc2ccccc2)c1=O | 93.6
Cc1ccc(NC(=O)CSc2ccc(-c3ccc4c(c3)OCO4)nn2)cc1F | 39

SMILES | activity [%]
CCOC(=O)N1CCN(C(=O)CSCC(=O)Nc2nc(-c3ccc(-c4ccccc4)cc3)cs2)CC1 | 66.9
COc1ccc(-c2cc3cccc(OC)c3oc2=O)cc1 | 81.8
CC[C@]12c3[nH]c4ccc(Cl)cc4c3CCN1C(=O)[C@@H](CC(=O)NCc1cccc(C(F)(F)F)c1)C[C@@H]2C(=O)N1CCN(C(=O)c2ccco2)CC1 | 71
Cc1ccc(OCc2nc(-c3ccccn3)no2)c(Br)c1 | 59.6
O=C1Nc2cc(C(=O)NCCN3CCCCCC3)ccc2S/C1=C/c1ccccc1F | 82.5
Cc1ccc(CSc2nc3ccncc3[nH]2)cc1 | 98.5
Cc1cccc(Cn2ncc(Cl)c(Cl)c2=O)c1 | 92.2
C/C(=N\NC(=O)c1cccc(O)c1)c1cccc(NC(=O)c2ccc(F)cc2)c1 | 74.5
Cc1ccccc1Nc1nc(N)c2ccccc2n1 | 63.9
Cc1cc(NC(=O)c2ccc(S(=O)(=O)N3CCCC3)cc2)nc2c1c(=O)oc1ccccc12 | 69.5
CC(C)(C)NCCC(O)c1cc(C(F)(F)F)nc2c(C(F)(F)F)cccc12 (stereo not given) | 97.5
CCCCC[C@@H](C)N1C[C@H](COCc2ccccc2)Oc2cc(N3CC[C@H](N(C)C)C3)ccc2S1(=O)=O | 12
COCCNC(=O)c1ccc2c3n(nc2c1)-c1ccccc1CO3 | 67.6
Cc1cc(C(=O)CSc2nnc(N)s2)c(C)n1Cc1cccs1 | 72.5
O=C(Nc1nc2ccccc2[nH]1)c1ccccc1O | 63.1
Cc1ccc(C(=O)Nc2nc3ccccc3c(=O)s2)cc1 | 80.8
CCCCCc1cc(=O)oc2c(C(CCN3CCCC3)c3cc(OC)c(OC)c(OC)c3)c(OC)cc(OC)c12 (stereo not given) | 28.4
CN(C)CC(O)c1ccc(C=Cc2ccc(Cl)cc2)cc1 (stereo not given) | 98.3
O=C(Nc1ccccn1)c1onc2c1CCCC2 | 78.8
Cc1cc(C)c(C)c(S(=O)(=O)N2CCN(c3ncnc4ccccc34)CC2)c1C | 40.2
